Results published in the supplement of paper PMC11732987, “Enantioselective OTUD7B fragment discovery through chemoproteomics screening and high-throughput optimisation” (Communications Chemistry, 2025).

Experiments:
Assay in all cases: log2 ratio of Biotin-Ahx-Ub-VS probe labelling (fragment/DMSO); higher = less target engagement (more negative = stronger competition), active = hit call of the paper (q ≤ 0.05, log2 ratio ≤ -1)
Settings in all cases: compound concentration: 200 uM; treatment time: 3 h
OTUD6B = target: T1, OTUD6B (UniProt Q8N6M0)
T1 sequence (whole entry): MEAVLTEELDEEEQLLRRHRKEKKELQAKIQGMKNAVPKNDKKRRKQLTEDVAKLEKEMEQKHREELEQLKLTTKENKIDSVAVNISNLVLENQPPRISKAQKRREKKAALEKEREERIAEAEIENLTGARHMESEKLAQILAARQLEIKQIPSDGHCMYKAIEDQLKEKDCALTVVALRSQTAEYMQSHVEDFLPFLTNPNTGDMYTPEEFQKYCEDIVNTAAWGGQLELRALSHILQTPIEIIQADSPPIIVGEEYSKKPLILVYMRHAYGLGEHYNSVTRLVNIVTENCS
Procedure, shortened: (§1)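 Lysate from HEK293T cells, 495 µg per sample in Tris/CHAPS/IGEPAL buffer with protease inhibitors, was treated for 3 h in triplicate with fragment at 200 µM or vehicle. Biotin-Ahx-Ub-VS was next added at 0.5 µM final for 1 h. The labelled DUBs were enriched with NeutrAvidin, digested with LysC and trypsin, and run by diaPASEF LC-MS/MS, with values given as average log2 fragment/vehicle ratios by unpaired t-test on global-median-normalised Spectronaut quantities of proteins with ≥2 unique peptides.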

OTUD7B = target: T2, OTUD7B (UniProt Q6GQQ9)
T2 sequence (whole entry): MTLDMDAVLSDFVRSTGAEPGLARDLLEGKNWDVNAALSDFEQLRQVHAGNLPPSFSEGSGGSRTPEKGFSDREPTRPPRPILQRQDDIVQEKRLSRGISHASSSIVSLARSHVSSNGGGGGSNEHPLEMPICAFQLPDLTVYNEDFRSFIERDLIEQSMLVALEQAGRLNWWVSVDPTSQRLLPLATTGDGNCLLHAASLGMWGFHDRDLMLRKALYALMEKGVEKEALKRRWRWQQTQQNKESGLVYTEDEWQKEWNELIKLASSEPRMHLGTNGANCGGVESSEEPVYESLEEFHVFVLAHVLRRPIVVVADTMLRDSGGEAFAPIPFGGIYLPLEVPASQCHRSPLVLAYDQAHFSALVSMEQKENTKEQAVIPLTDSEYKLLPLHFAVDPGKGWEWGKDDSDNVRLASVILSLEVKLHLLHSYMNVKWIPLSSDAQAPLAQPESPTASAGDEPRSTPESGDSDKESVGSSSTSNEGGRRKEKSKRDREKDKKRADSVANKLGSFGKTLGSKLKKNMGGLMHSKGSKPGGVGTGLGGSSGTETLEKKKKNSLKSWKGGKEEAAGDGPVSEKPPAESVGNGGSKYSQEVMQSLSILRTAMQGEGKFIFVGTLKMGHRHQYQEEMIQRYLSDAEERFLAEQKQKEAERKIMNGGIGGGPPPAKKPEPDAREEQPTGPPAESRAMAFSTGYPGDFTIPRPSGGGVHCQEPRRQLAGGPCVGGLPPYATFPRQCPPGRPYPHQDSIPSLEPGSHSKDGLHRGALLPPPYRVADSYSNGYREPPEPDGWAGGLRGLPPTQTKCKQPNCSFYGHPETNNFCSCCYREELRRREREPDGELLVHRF
Procedure, shortened: as §1

PRPF8 = PRPF8 (UniProt Q6P2Q9)
Procedure, shortened: as §1

PSMD7 = target: T3, PSMD7 (UniProt P51665)
T3 sequence (whole entry): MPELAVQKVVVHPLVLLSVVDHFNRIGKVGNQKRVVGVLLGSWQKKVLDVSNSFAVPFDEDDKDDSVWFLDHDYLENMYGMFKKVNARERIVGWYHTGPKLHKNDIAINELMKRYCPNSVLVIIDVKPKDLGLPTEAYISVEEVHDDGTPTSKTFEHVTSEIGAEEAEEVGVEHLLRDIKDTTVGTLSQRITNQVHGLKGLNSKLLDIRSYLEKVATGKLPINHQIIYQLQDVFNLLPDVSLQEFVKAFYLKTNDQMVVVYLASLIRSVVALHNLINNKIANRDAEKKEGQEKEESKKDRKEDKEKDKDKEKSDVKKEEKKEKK
Procedure, shortened: as §1

UCHL1 = UCHL1 (UniProt P09936)
Chain of UCHL1 (P09936 whole entry, looked up): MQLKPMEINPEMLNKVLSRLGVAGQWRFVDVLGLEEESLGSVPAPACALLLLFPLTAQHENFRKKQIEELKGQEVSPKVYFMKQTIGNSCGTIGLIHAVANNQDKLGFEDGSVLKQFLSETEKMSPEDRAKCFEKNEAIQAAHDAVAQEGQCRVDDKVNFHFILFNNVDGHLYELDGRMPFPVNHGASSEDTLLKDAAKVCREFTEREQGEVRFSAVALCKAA
Procedure, shortened: as §1

UCHL3 = target: T4, UCHL3 (UniProt P15374)
T4 sequence (whole entry): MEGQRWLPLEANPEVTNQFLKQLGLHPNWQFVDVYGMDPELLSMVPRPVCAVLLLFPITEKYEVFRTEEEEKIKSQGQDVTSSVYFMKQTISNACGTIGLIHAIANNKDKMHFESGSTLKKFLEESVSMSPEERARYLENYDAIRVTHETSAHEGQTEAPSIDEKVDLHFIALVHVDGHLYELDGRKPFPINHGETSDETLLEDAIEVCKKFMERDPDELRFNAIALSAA
Procedure, shortened: as §1

UCHL5 = target: T5, UCHL5 (UniProt Q9Y5K5)
T5 sequence (whole entry): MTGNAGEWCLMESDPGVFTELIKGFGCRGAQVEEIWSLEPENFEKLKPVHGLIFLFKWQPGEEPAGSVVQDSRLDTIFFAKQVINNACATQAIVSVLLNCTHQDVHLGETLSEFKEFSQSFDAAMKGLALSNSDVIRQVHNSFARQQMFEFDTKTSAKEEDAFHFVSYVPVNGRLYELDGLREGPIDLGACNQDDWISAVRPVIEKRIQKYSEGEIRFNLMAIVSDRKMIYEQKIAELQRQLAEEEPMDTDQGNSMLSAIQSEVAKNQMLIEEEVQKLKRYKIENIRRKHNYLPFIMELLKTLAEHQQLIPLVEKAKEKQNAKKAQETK
Procedure, shortened: as §1

USP10 = USP10 (UniProt Q14694)
Chain of USP10 (Q14694 whole entry): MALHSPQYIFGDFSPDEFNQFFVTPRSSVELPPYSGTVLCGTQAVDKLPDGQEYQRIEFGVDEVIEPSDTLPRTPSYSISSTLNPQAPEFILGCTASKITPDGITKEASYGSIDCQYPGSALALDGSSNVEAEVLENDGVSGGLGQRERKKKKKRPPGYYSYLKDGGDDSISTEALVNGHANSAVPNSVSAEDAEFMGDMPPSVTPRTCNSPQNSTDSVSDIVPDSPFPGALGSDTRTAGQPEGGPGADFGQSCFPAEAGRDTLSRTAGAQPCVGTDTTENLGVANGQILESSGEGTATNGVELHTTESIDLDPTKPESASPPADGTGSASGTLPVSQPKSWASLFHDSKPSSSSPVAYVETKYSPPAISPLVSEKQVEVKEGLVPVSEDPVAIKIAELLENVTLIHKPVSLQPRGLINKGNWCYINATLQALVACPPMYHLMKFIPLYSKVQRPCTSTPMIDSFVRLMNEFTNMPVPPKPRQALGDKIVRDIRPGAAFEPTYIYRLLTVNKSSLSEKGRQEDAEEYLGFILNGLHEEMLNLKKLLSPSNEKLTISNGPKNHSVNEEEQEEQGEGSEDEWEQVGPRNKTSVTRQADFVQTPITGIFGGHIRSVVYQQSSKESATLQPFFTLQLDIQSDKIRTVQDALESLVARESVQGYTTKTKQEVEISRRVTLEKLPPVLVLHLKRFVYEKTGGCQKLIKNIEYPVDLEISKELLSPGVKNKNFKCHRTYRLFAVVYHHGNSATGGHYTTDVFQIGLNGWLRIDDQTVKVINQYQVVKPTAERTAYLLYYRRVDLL
Procedure, shortened: as §1

USP15 = target: T6, USP15 (UniProt Q9Y4E8)
T6 sequence (whole entry): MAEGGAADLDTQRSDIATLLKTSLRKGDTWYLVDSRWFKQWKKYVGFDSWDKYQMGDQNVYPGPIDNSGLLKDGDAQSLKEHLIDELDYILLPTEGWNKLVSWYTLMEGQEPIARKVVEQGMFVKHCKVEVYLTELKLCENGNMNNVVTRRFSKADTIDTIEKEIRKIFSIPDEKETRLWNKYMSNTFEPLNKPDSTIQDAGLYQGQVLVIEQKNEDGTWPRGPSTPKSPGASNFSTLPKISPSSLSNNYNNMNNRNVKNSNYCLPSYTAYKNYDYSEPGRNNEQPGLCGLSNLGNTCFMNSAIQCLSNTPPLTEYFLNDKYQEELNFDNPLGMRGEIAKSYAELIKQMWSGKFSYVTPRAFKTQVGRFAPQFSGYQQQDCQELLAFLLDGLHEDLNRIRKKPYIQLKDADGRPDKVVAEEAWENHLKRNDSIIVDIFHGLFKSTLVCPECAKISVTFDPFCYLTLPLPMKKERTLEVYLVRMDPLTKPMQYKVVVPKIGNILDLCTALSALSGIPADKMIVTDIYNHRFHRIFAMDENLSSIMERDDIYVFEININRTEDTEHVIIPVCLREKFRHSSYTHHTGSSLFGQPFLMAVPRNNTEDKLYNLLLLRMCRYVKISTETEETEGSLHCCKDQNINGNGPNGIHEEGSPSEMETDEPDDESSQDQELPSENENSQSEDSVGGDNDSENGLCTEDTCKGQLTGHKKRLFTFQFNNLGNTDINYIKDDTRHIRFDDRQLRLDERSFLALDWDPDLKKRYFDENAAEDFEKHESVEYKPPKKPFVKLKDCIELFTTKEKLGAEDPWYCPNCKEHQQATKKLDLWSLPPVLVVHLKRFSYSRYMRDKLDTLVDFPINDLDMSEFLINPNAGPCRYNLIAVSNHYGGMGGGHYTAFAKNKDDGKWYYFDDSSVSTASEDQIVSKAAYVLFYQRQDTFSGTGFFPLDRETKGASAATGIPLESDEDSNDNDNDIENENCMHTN
Procedure, shortened: as §1

USP16 = USP16 (UniProt Q9Y5T5)
Chain of USP16 (Q9Y5T5 whole entry, looked up): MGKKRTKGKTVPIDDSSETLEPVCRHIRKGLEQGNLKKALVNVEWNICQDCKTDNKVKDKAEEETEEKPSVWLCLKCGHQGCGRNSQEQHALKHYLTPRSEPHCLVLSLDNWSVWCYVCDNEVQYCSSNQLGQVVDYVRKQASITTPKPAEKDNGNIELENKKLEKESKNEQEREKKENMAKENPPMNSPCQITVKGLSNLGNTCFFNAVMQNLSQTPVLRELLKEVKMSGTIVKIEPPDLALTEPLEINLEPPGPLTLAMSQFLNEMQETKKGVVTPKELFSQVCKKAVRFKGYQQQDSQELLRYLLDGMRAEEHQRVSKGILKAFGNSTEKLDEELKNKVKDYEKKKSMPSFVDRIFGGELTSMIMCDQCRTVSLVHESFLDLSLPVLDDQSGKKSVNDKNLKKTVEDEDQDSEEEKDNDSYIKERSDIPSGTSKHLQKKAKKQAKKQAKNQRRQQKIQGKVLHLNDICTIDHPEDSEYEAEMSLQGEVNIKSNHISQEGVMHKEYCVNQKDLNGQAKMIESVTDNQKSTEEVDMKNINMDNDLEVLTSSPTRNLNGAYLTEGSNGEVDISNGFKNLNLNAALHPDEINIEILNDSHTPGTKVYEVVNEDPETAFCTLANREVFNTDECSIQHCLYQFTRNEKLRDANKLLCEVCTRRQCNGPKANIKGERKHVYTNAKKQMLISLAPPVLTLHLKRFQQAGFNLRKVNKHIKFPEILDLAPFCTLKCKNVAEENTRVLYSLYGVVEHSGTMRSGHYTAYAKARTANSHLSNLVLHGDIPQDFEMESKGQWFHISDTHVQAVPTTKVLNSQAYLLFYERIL
Procedure, shortened: as §1

Measured: log2 ratio of Biotin-Ahx-Ub-VS probe labelling

Cl.O=C(CCl)N1CCc2ncncc2C1
inactive: OTUD6B -0.0834 | OTUD7B -0.487 | PRPF8 0.0782 | PSMD7 -0.0569 | UCHL1 -0.583 | UCHL3 0.176 | UCHL5 -0.176 | USP10 -0.322 | USP15 -0.514 | USP16 -0.106
